IMPase cell inh: IMPase inhibition in cells; CHO-M1 cells, IP1 accumulation, HTRF TR-FRET ratio; inhibition (IP1 accumulation), % at 46.1 µM; 120,000 tested, under 10 active; active = well fitted curve in the direction sought with a large enough effect in the signal ratio, not every such curve was filed as active; inconclusive = small, poorly fitted or top-dose-only effect, or a change in a side signal; inactive = no such curve, though single readings can be large or run the other way; the % refers to the signal ratio;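 also: cells stimulated with carbachol in lithium chloride buffer; plate controls were DMSO basal wells for no effect and reference inhibitor wells for full effect; higher means more IMPase inhibition seen as more IP1 and lower FRET ratio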
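Carbachol-driven Gq signalling in CHO-M1 cells (2000/well) generates IP1. Compounds that block IMPase raise IP1 and so reduce the FRET signal from Eu-anti-IP1 and d2-IP1 after a 10 min room-temperature lysis.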
12-hLO inh: inhibitors of human 12-lipoxygenase (ALOX12); P18054; Potency, µM (highest dose often 57.1 µM), without a hit: at the highest dose activity change, negative = inhibition, hits mostly inhibitors; purified 12-hLO, xylenol orange hydroperoxide absorbance; hit rate 0.12% among 150,000; AID 1452; also: potency is read from the fitted curve at half-maximal effect; nearly all actives have a fitted effect of over 55% in size
Target sequence (P18054 whole entry, looked up): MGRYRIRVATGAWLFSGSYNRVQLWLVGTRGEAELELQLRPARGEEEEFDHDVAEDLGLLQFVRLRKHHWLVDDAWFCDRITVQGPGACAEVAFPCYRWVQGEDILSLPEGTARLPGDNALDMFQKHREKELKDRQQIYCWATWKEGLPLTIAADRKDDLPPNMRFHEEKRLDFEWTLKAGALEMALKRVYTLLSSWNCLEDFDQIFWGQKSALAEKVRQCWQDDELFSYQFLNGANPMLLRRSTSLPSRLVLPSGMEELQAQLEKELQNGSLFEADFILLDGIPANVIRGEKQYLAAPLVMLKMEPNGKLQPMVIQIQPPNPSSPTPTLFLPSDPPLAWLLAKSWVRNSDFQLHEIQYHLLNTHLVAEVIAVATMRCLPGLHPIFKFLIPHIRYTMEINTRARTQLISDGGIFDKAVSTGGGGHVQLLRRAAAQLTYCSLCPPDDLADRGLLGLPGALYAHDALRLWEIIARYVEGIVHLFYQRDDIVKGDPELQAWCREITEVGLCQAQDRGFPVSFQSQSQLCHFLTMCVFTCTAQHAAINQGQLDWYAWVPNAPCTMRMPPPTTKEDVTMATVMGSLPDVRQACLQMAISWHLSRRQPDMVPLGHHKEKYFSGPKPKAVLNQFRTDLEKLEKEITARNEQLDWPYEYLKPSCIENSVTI
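150 nM 12hLO, 25 mM Hepes pH 7.0 + 0.01% Triton X-100; cpd preinc 15 min RT; 40 uM arachidonic acid, 30 min RT; Fe-XO 30 min; A573/A405 ratio as read-out.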
IMPase Li inh: cell-permeable IMPase inhibitors with lithium potentiation; CHO-M1 cells, IP1 TR-FRET (IP-One), carbachol + lithium; Potency, µM (titrated, usually from 59.4 µM), without a hit: top-dose activity, negative = IMPase inhibition, usual class: inhibitors; hit rate 0.35% among 210,000;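 also: IP1 builds up when IMPase is blocked and the TR-FRET signal falls; potency is read from the fitted curve at half-maximal effect; plate controls were basal vehicle for no effect and high inhibitor control for full effect; nearly all actives have a fitted effect of over 50% in size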
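Readout is a homogeneous TR-FRET IP1 immunoassay (Ex 320, Em 665 and 620), where raised cytosolic IP1 lowers signal. Cells were CHO-M1 treated 30 min at 37C with test compounds plus a little lithium; AC50 values came from Hill-equation fitting.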
ALDH1A1 inh: inhibitors of human aldehyde dehydrogenase 1A1 | P00352 | Purified ALDH1A1, NADH fluorescence, propionaldehyde substrate | Potency, µM (series often up to 75.3 µM), for the others: top-dose activity, negative = inhibition, usual class: inhibitors | hit rate 7.3% among 220,000 | AID 1030; active = well fitted inhibition curve with a large enough effect, not every such curve was filed as active; inconclusive = small, poorly fitted or top-dose-only effect, or another doubt; inactive = no such curve, though single readings can be large or run the other way;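 also: potency is read from the fitted curve at half-maximal effect; plate controls were no enzyme wells and a reference inhibitor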
PNC inhibitor: blocks assembly of the perinucleolar compartment | hit rate 3.1% among 140,000 | AID 2417 | PC3M PTB-GFP, PNC prevalence imaging, 16 h; stronger effect = lower value | activity change (PNC), negative = inhibition, % at 10 µM;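 active = readout at or below -70, meaning at least 70% loss of cells showing the perinucleolar compartment, a nuclear body marking cancer cells; inconclusive = readout between -30 and a set limit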;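 also: plate controls were DMSO wells for no effect and camptothecin positive control wells for full effect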
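PC3M cells stably expressing PTB-GFP, 750–1000 cells/well, treated 16 h at 37 °C with compound (23 nl of library stock), in duplicate. After paraformaldehyde fixation and Hoechst stain, imaged at 20x; PNC prevalence scored by image analysis.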
HPGD block: blocks human HPGD enzyme activity; AID 894; P15428; Potency, µM, for the others: top-dose activity change, negative = inhibition, hits mostly inhibitors; hit rate 4.3% among 150,000; purified HPGD, NADH fluorescence kinetic, PGE2 substrate; active = well fitted inhibition curve with a large enough effect, not every such curve was filed as active; inconclusive = small, poorly fitted or top-dose-only effect, or another doubt; inactive = no such curve, though single readings can be large or run the other way; also: potency is read from the fitted curve at half-maximal effect
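NADH formation kinetics: reaction with 30 uM PGE2 and 1 mM NAD+ (final), 20 nM enzyme, Tris-HCl pH 8 with Tween 20, after 15 min compound preincubation at room temperature. Fluorescence change, last versus first of five reads.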
Active calls of the source: *; ? = inconclusive; · = no result shown; [ ] = remark or other dose. The list is not random: actives were taken first. Their share in the collection is about 11%. Unless noted, calls follow the shape of the dose curve; as a rule, active = well fitted curve in the direction sought with a large enough effect; inconclusive = small, poorly fitted or top-dose-only effect, or another doubt; inactive = no such curve, though single readings can be large; an effect the other way counts as inactive or inconclusive. Unless noted, % is scaled to controls: 0 for no effect and ±100 for the full control effect.

SMILES	IMPase cell inh	12-hLO inh	IMPase Li inh	ALDH1A1 inh	PNC inhibitor	HPGD block
C/C(=N\Nc1ccc(F)cc1F)c1ccc(F)cc1	0	?	3%[38.3 µM]	?	75	-7%
O=C(Nc1ccc2c(c1)OCCO2)C1CCN(S(=O)(=O)c2ccccc2)CC1	·	·	7%	-5%	·	·
COC(=O)[C@@]1(Cc2ccc(OC)cc2)[C@H]2c3cc(C(=O)N4CCCC4)n(Cc4cc(F)cc5c4OCOC5)c3C[C@H]2CN1C(=O)c1ccccc1	·	-6%	7%	-2%	·	-6%
COc1ccc(/C=C2\CN(Cc3ccccc3)C/C(=C\c3ccc(OC)cc3OC)C2=O)c(OC)c1	-6	-18%	11%[38.3 µM]	18µM*	18	-14%
CSc1nc2ccc(NC(=O)C3CCCO3)cc2s1 (stereo not drawn)	-6	7%	-6%[38.3 µM]	?	10	28µM*
CCCn1c(=S)[nH]c2ccccc2c1=O	·	·	4%	2%	·	·
CC(=O)c1cc(Cc2csc(C(C)=O)c2)cs1	-7	-4%	-11%[38.3 µM]	-3%	-100*	-5%
Cn1cc(/C=N/Nc2ccccc2)c2ccccc21	·	·	-2%	8.9µM*	·	·
C/C(=N\S(=O)(=O)c1ccc(C)cc1)N1CCN(S(=O)(=O)c2ccccc2)C1	?	-11%	12%[38.3 µM]	4µM*	1	-10%
O=C(CCNC(=O)c1ccccc1Cl)Nc1cccc(C(F)(F)F)c1	·	-1%	0%	2%	-3	-1%
CCSc1nnc2c(n1)OC(c1cc(OC)c(OC)c(OC)c1)Nc1ccccc1-2 (stereo not drawn)	10	·	·	·	·	·
CCCCn1c(NC(=O)c2ccco2)c(S(=O)(=O)c2ccc(C)cc2)c2nc3ccccc3nc21	·	-18%	?	?	?	?
Cc1ccc(/C=C/C(=O)O)cc1S(=O)(=O)N(CCO)CCO	·	4%	10%	8%	-103*	-2%
O=S(=O)(CCSc1ccccn1)c1nc2ccccc2s1	3	-5%	39%[38.3 µM]	0.22µM*	-13	-27%
O=C(Oc1ccccc1)N1CCC2(CCCN(c3ccccc3)C2)CC1	·	0%	21%	1%	·	-9%
OCl	·	1%	3%	4%	·	-14%
COC(=O)c1ccc(C(/C=C/[C@@H](C)C(=O)NCc2ccccc2)NC(=O)OCc2ccccc2)cc1 (stereo partly drawn)	·	0%	1%	0%	·	-5%
O=c1cc(-c2cccc(O)c2O)oc2ccccc12	10	?	24%	-3%	·	16µM*
O=c1c2ccccc2c(C=NC2CCS(=O)(=O)C2)c(O)n1-c1ccccc1 (stereo not drawn)	11	-6%	?	18µM*	-25	-11%
O=C(CSc1nnc(-c2ccco2)n1-c1ccccc1)N1CCN(C(=O)c2ccco2)CC1	-2	-1%	8%[38.3 µM]	?	-20	-18%
COc1cc([N+](=O)[O-])cc2sc(NC(=O)C3CC3)nc12	·	·	22µM*	-1%	·	·
C#CCCCO/N=C1/C[C@@H](O)[C@@H](O)[C@@H]2[C@@H]3C(=O)N([C@@H](C)c4ccccc4)C(=O)[C@H]3CC[C@H]12	·	·	·	10%[13.5 µM]	·	·
CCc1ccc(C(=O)CN2CCSC2=N)cc1	·	-5%	0%	-7%	-10	-1%
O=C(CCS(=O)(=O)Cc1ccccc1F)N1CCc2ccccc2C1	-9	-3%	-7%[38.3 µM]	3.5µM*	52	-10%
O=C(CSc1nc(C2CCCCC2)nc2ccccc12)N1CCCC1	·	·	8%	-2%	·	·
SMILES	IMPase cell inh	12-hLO inh	IMPase Li inh	ALDH1A1 inh	PNC inhibitor	HPGD block
NNC(=O)c1ccncc1	-5[20.6 µM]	-4%	-4%	-3%	17	-12%
COc1cccc(C2SCC(=O)N2c2ccc(C)cc2)c1OC (stereo not drawn)	·	2%	16%	14µM*	?	-6%
COc1ccc2c(c1)CC/C(=C/c1ccco1)C2=O	·	0%	3%	?	11	?
CCC(C(=O)OC)n1cnc2c(nnn2-c2cccc(Cl)c2)c1=O (stereo not drawn)	2	1%	17%[38.3 µM]	-7%	40	20µM*
Cc1c(C)c2c(c(C)c1O)CC[C@@](C)(CCC[C@@H](C)CCC[C@@H](C)CCCC(C)C)O2	-6[20.6 µM]	1%[0.00818 µM]	1%	7%	·	-11%
CCCCCCCCCCCCCC(=O)N[C@@H](C)[C@H](O)c1ccccc1	·	27%	-5%	0%	·	-11%
Cc1cccc(CNc2nc(-c3cccnc3)nc3ccccc23)c1	·	-4%	22%	?	·	-26%
CCN(CC)c1ccc(C(=O)NNC(=O)CCl)cc1	·	·	-1%	10µM*	·	·
N#CCCSc1ncnc2c1oc1ccccc12	?	2%	11µM*	?	24	-27%
COc1ccc(N2C(=O)CC(Sc3nc4ccccc4s3)C2=O)cc1 (stereo not drawn)	·	·	-1%	7.9µM*	·	·
Cc1ccc(NC(=O)CSc2nnc(-c3cccnc3)n2-c2ccc(C)cc2)cc1	-8	1%	12%	6%	4	-13%
Cc1ccc(NNC2CC(=O)N(c3cccc(Cl)c3)C2=O)cc1 (stereo not drawn)	·	·	4%	25µM*	·	·
CC(C)(O)C(=O)O	·	3%	-15%	?	·	-10%
CC(=O)/C(CN1CCCCC1)=N\O	4	-5%	14%[38.3 µM]	3.5µM*	?	-7%
Cc1ccsc1C(=O)NNC(=O)C1CCCCC1C(=O)O (stereo not drawn)	4[0.0738 µM]	2%	0%	22µM*	?	-2%
CO[C@H]1OC[C@@]2(C)[C@@H]3C4=C(CN2C(=O)OC(C)(C)C)[C@H](C)[C@H](CO)[C@H](CO)[C@H]4CC[C@H]13	·	-5%	-3%	-6%	·	-18%
COc1ccc(C(c2nnnn2CCc2ccccc2)N2CCN(C3CCCC3)CC2)cc1 (stereo not drawn)	14	2%	·	-6%	48	·
O=C(Nc1nnc(COc2ccc(Cl)cc2)s1)c1ccco1	·	·	-6%	3.2µM*	·	·
CCN1C(=O)[C@H]2[C@H]3[C@H](O)[C@H](O)C/C(=N/OC)[C@@H]3CC[C@@H]2C1=O	·	·	·	-15%[13.5 µM]	·	·
Cc1ccc(OCC(=O)OC2=C(C(=O)c3ccccc3)N(C)S(=O)(=O)c3ccccc32)cc1	-9	·	·	·	·	·
O=C(O)Cc1sc(NCc2ccco2)nc1-c1ccccc1	·	·	·	3.5µM*	·	·
Cc1ccc(NC(=O)COC(=O)Cn2cnc3ccccc32)cc1S(=O)(=O)N(C)C	·	5%	-2%	14µM*	44	-2%
COC(=O)/C(C#N)=C/c1c(-c2ccccc2)nc2n1CCS2	·	·	·	1.4µM*	·	·
CCc1nc(SCCO)c2oc3ccccc3c2n1	-3	-3%	-1%[38.3 µM]	2%	16	-2%
COc1ccc(-c2nnc(SCC(=O)N3CCCCC3)o2)cc1	1	·	·	·	·	·

Assay outcomes as filed in PubChem BioAssay.
